# C diff growth = C. difficile growth inhibition. 0.25% of 86,000 active. AID 1259249. growth activity, negative = inhibition, % at 16 µg/mL (by protocol). Clostridium difficile clinical isolate growth, OD600, 24 h; stronger effect = lower value;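 active = mean growth activity at or below -80% and every replicate also at or below -80%; inconclusive = mean at or below -80% but some replicate above -80%; inactive = mean growth activity above -80%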;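 note: 0% = DMSO wells and -100% = levofloxacin 16 µg/mL wells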
# Pf Dd2 inh = P. falciparum Dd2 growth inhibition | SYBR Green, 72 h; stronger effect = lower value | activity change, % at 10 µM | 2.3% of 94,000 active; in the data active = activity change below about -80%; inconclusive = no clear call, values can overlap the other calls
# T cruzi growth-1 = T. cruzi proliferation inhibition; AID 624255; inhibition, % at 8.34 µM; T. cruzi beta-gal in NIH3T3, GalScreen luminescence, 90 h; 5.9% of 77,000 active;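 active = mean inhibition above about 93%, with at least 55% of replicates each passing it, limit read from the data, passing the limit was not always enough; inconclusive = only one of those two conditions holds; inactive = neither condition holds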
# T cruzi growth-2 = blocks T. cruzi growth in NIH3T3 host cells; shares compounds with T cruzi growth-1; T. cruzi beta-gal in NIH3T3, GalScreen luminescence, 90 h; inhibition, % at 8.35 µM; 72% of 5,600 active; AID 651739;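 active = mean replicate inhibition above about 95% and at least 55% of replicates individually reaching it, limit read from the data; inconclusive = only one of the two criteria is met; inactive = neither criterion is met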
# T cruzi growth-3 = inhibitors of T. cruzi proliferation; inhibition, % at 2.09 µM; shares compounds with T cruzi growth-1; T. cruzi beta-gal in NIH3T3, GalScreen luminescence, 90 h; 21% of 5,600 active; AID 651740;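 active = mean inhibition above about 95%, with at least 55% of replicates also reaching it, limit read from the data; inconclusive = meets just one of the two conditions; inactive = meets neither condition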;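 note: plate controls were neutral control median for no effect and positive control median for full effect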
# NIH3T3 tox = kills mouse NIH/3T3 fibroblasts; shares compounds with T cruzi growth-1; NIH/3T3 viability, CellTiter-Glo ATP luminescence, 90 h; cytotoxicity (signal decrease), % at 8.35 µM; 14% of 5,600 active;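 active = mean signal decrease across replicates above about 35% based on untreated-well scatter, with enough replicates individually passing, limit read from the data; inconclusive = no rule stated though some were filed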;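 note: 0% = median of neutral control wells and 100% = median of positive control wells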
# NIH3T3 tox 2 = NIH/3T3 (mouse) viability loss | AID 651744 | inhibition, % at 24.9 µM | 56% of 5,600 active | shares compounds with T cruzi growth-1 | NIH/3T3 viability, CellTiter-Glo ATP luminescence, 90 h;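 active = mean loss of cell viability signal at or above a set limit, and enough replicates individually reaching it; inconclusive = meets only the mean limit or only the replicate share; inactive = meets neither condition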;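 note: 0% = median of neutral control wells and 100% = median of positive control wells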
# Starred values were filed as active, the others as inactive; ? = inconclusive; . = not tested or not shown. Sampled rows, rich in hits. Any-hit rate of the full collection: about 6.7%.
SMILES,C diff growth,Pf Dd2 inh,T cruzi growth-1,T cruzi growth-2,T cruzi growth-3,NIH3T3 tox,NIH3T3 tox 2
C[C@@H]1CN([C@@H](C)CO)S(=O)(=O)c2ccc(C#C[C@@H](C)O)cc2O[C@H]1CN(C)C(=O)Nc1ccccc1,3,-68,61,.,.,.,.
O=S(=O)(Cc1ccccc1)N1CCCCN2[C@@H](CO)[C@H](c3ccc(C#Cc4ccccc4)cc3)[C@@H]2C1,6,-80,117*,100*,82,51*,106*
CO[C@@H]1CN(C)C(=O)c2cc(NC(=O)C3CC3)ccc2OC[C@@H](C)N(Cc2cc(F)ccc2F)C[C@@H]1C,.,-64,80,.,.,.,.
COc1ccccc1C#Cc1ccc([C@@H]2[C@H]3CN(C(=O)C4CCCC4)CCCCN3[C@H]2CO)cc1,-1,-1,95*,87,97*,86*,104*
CCC(=O)N1C[C@H](C)[C@@H](OC)CN(C)C(=O)c2ccc(NC(=O)NC(C)C)cc2OC[C@H]1C,.,0,37,.,.,.,.
O=C(C[C@H]1CC[C@H]2[C@@H](COC[C@H](O)CN2S(=O)(=O)c2cccc(Cl)c2)O1)Nc1ccc(-c2ccccc2)cc1,2,-17,90,.,.,.,.
COc1ccc(NC(=O)N(C)C[C@@H]2OCCCC[C@@H](C)Oc3ccc(NC(=O)Nc4ccc5c(c4)OCO5)cc3C(=O)N([C@H](C)CO)C[C@H]2C)cc1,1,-26,76,.,.,.,.
N#C[C@@H]1[C@H](c2ccc(C3=CCCCC3)cc2)[C@H](CO)N1C(=O)NC1CCCCC1,-6,17,107*,104*,70,30,44*
C[C@H]1CN([C@@H](C)CO)C(=O)c2cc(NC(=O)c3ccncc3)ccc2O[C@H]1CN(C)Cc1ccc2c(c1)OCO2,-7,43,-8,.,.,.,.
C[C@H](CO)N1C[C@H](C)[C@@H](CN(C)C(=O)CCCN(C)C)OCCCC[C@H](C)Oc2ccc(NC(=O)c3ccccc3)cc2C1=O,0,5,-7,.,.,.,.
C[C@H](CO)N1C[C@H](C)[C@H](CN(C)S(=O)(=O)c2ccc(F)cc2)OCCCC[C@H](C)Oc2ccc(NC(=O)c3ccccc3)cc2C1=O,5,-54,.,.,.,.,.
COc1ccc2c3c(n(C)c2c1)[C@@H](CO)N(C(=O)c1ccccn1)CC31CN(C(=O)c2ccccn2)C1,5,-6,.,.,.,.,.
CNC[C@@H]1OCCCC[C@@H](C)Oc2ccc(NS(C)(=O)=O)cc2C(=O)N([C@@H](C)CO)C[C@@H]1C,-4,-18,13,.,.,.,.
C/C=C/c1ccc2c(c1)O[C@H](CN(C)C(=O)Nc1ccc(F)cc1)[C@@H](C)CN([C@@H](C)CO)S2(=O)=O,6,-7,7,.,.,.,.
COc1ccccc1CN1C[C@H](C)[C@@H](OC)CN(C)C(=O)c2cc(NC(C)=O)ccc2OC[C@H]1C,.,-23,-15,.,.,.,.
COc1ccc(S(=O)(=O)Nc2ccc3c(c2)C(=O)N([C@H](C)CO)C[C@@H](C)[C@H](CN(C)Cc2ccc(C(=O)Nc4ccccc4N)cc2)O3)cc1,-2,-4,40,.,.,.,.
C[C@H](CO)N1C[C@H](C)[C@@H](CN(C)Cc2ccccc2)Oc2cc(C#CCN(C)C)ccc2S1(=O)=O,-6,-55,94,.,.,.,.
C[C@H]1CN([C@@H](C)CO)C(=O)c2cc(C#Cc3cccc(F)c3)cnc2O[C@H]1CN(C)C(=O)C1CCC1,4,-48,-227,.,.,.,.
O=C(C[C@@H]1CC[C@@H]2[C@H](COC[C@@H](O)CN2Cc2cccc(Cl)c2)O1)NCC1CCCCC1,-2,.,125*,?,30,7,3
C[C@H](CO)N1C[C@H](C)[C@H](CN(C)CC2CCCC2)OCc2cnnn2CCCC1=O,-3,1,-22,.,.,.,.
C[C@@H]1CN([C@@H](C)CO)C(=O)c2cccc(NC(=O)c3ccc(-c4nccs4)cc3)c2O[C@H]1CN(C)C,4,-35,.,.,.,.,.
C[C@@H]1CN([C@H](C)CO)C(=O)c2cccc(N(C)C)c2O[C@H]1CN(C)Cc1ccc(C(=O)Nc2ccccc2N)cc1,-2,-67,90,.,.,.,.
C[C@@H]1CN([C@@H](C)CO)S(=O)(=O)c2ccc(C3=CCCC3)cc2O[C@H]1CN(C)Cc1ccccc1F,13,-27,121*,101*,105*,30,104*
COCC(=O)N[C@H]1C=C[C@H](CC(=O)N2CCCCC2)O[C@@H]1CO,.,9,-11,.,.,.,.
COc1ccc(-c2ccc([C@H]3[C@H](C#N)N(C(=O)c4cccnc4)[C@H]3CO)cc2)cc1,-3,-91*,107*,108*,34,-3,31*
SMILES,C diff growth,Pf Dd2 inh,T cruzi growth-1,T cruzi growth-2,T cruzi growth-3,NIH3T3 tox,NIH3T3 tox 2
COc1ccc(S(=O)(=O)N(C)C[C@H]2OCCCC[C@H](C)Oc3ccc(NS(=O)(=O)c4ccc(F)cc4)cc3C(=O)N([C@H](C)CO)C[C@H]2C)cc1,5,-80,69,.,.,.,.
CC(C)CC#Cc1ccc2c(c1)O[C@H](CN(C)Cc1ccccc1)[C@H](C)CN([C@@H](C)CO)S2(=O)=O,18,-64,122*,93,111*,21,107*
COc1ccc(NC(=O)N(C)C[C@@H]2Oc3c(NS(=O)(=O)c4cn(C)cn4)cccc3C(=O)N([C@@H](C)CO)C[C@H]2C)cc1,1,18,-2,.,.,.,.
COc1ccccc1S(=O)(=O)N(C)C[C@H]1Oc2ncc(-c3ccc(C)cc3)cc2C(=O)N([C@@H](C)CO)C[C@@H]1C,15,-51,111*,103*,61,25,42*
C[C@@H]1CN([C@@H](C)CO)C(=O)c2c(c3ccccc3n2C)-c2ccccc2CO[C@@H]1CN(C)C(=O)Nc1ccccc1,.,-66,39,.,.,.,.
CC=Cc1ccc2n(c1=O)C[C@H]1[C@H](CO)[C@@H](C(=O)N3CCc4ccccc4C3)[C@@H]2N1CCC (mixture of isomers),-1,-8,103*,77,6,-20,12
C[C@H](CO)N1C[C@H](C)[C@@H](CN(C)S(=O)(=O)c2ccccc2)Oc2ncc(/C=C/c3ccccc3)cc2C1=O,-8,-48,125*,108*,45,-14,20
N#C[C@@H]1[C@H](c2ccccc2C2=CCCC2)[C@H](CO)N1C(=O)NC1CCCC1,10,-47,.,.,.,.,.
CO[C@@H]1CN(C)C(=O)c2cc(NC(=O)Nc3cc(Cl)cc(Cl)c3)ccc2OC[C@@H](C)NC[C@@H]1C,.,.,24,.,.,.,.
CCCNC(=O)N1CC2(CN(C(=O)CN(C)C)C2)c2c(n(C)c3cc(OC)ccc23)[C@H]1CO,3,33,.,.,.,.,.
